Data on 61 molecules can be found in PubChem BioAssay AID2013 (Sanford-Burnham Center for Chemical Genomics, 2009).

The structures appear in SMILES notation. Among all 290,000 compounds or so, about 370 (0.13%) were called active.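 How the source made its calls: active means spots per cell inhibited over 60%, with over 100 cells counted and total cytoplasm intensity under 500,000; inconclusive means wells with under 100 cells, flagged as likely toxic; inactive means the rest.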 Shown is part of a subset that was picked to be rich in actives. Results with a measured potency or affinity are listed apart.

For this assay, the target named is G-protein coupled receptor 55 (Homo sapiens) (UniProt Q9Y2T6). Description: GPR55 antagonists blocking LPI-driven arrestin recruitment, primary screen, imaging, U2OS, beta-arrestin-GFP, LPI agonist (AID 2013).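 Further: U2OS cells stably carrying GPR55 and arrestin-GFP stimulated by 5 µM LPI near EC80; imaged beta-arrestin-GFP aggregate spots per cell after agonist stimulation; plate controls were LPI-stimulated DMSO wells for no effect and DMSO wells without LPI for full effect.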 To be noted: U2OS GPR55 beta-arrestin-GFP translocation imaging, LPI antagonism; at 10 µM; active compounds read high. Background: Activated receptors often draw arrestin, which recruitment assays turn into a signal.
Sequence of G-protein coupled receptor 55 (Homo sapiens) (Q9Y2T6 whole entry, looked up): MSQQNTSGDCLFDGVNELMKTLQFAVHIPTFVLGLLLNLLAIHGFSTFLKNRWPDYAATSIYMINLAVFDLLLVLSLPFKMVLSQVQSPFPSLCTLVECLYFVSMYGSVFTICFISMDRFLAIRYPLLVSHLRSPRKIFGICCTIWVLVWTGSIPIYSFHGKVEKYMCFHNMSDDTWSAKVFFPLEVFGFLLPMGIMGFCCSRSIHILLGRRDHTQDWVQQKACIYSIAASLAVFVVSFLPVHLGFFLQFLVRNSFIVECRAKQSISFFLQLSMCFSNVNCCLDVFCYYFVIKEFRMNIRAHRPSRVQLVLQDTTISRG
For `Cc1nc2ccccc2c2c1C(=O)N(C(C)C)C2=O`, the inhibition is -5.2% (inactive).

As to `CCc1nnc(NS(=O)(=O)c2ccc(NC(=O)/C=C/c3ccc(F)cc3)cc2)s1`, the inhibition was 1.5% (inactive). The same measure for `CCOC(=O)CC1C(=O)NCCN1c1nc2ccc(C)cn2c(=O)c1/C=C1\SC(=S)N(C(C)CC)C1=O` (stereo unspecified): 70.2% (active). The same measure for `COc1ccc(CS(=O)(=O)/C(Cl)=C(/Cl)C(=O)Nc2ccc(OC)nc2)cc1`: 2% (inactive); for `CN(C1CCCCC1)S(=O)(=O)c1ccc(NC(=O)C2CCCCC2)cc1`: 0.9% (inactive); for `NC(=O)c1cc(-c2ccccc2)nc(N2CCCCCC2)n1`: -8.5% (inactive). In the case of `O=C1CC(SC(=Nc2ccccc2)Nc2ccccc2)C(=O)N1c1ccc(Cl)cc1` (stereo unspecified), the inhibition was 6.2% (inactive).

With `CCN1C(=O)N/C(=C/c2ccc(C)o2)C1=O`, the inhibition is -0.6% (inactive). On to `COc1ccc(NS(=O)(=O)c2ccc3nc(COc4ccc5ccccc5c4)[nH]c3c2)cc1`, for which the inhibition was 20.6% (inactive).

As for `O=C(Nc1ccnn1C1CCN(Cc2cc3ccccc3[nH]2)CC1)C1CCOC1` (stereo unspecified), the inhibition is 1.9% (inactive). As to `Cc1ccc(NC(=O)c2ccccc2OCC(=O)c2ccccc2)cc1`, the inhibition is -5.2% (inactive).

In the case of `COc1cc(C(=O)NCC(=O)OCC(=O)c2ccc[nH]2)cc(OC)c1OC`, the inhibition was -22.9% (inactive). The same measure for `CN1C(=O)[C@H]2[C@@H](/C=C/c3ccccc3)N3C(=O)CN(CC4CC4)C(=O)[C@@]3(C)[C@H]2C1=O`: 7.6% (inactive). The same measure for `O=S(=O)(c1ccc(F)cc1)N1CCCc2ccccc21`: 93.9% (active); for `CCOC(=O)/C(C#N)=C/c1cn(CCC(=O)O)nc1-c1cccc(Br)c1`: 1.6% (inactive); for `O=[N+]([O-])c1c(Nc2ccccc2O)cc(Cl)c2nonc12`: -4% (inactive). Take `CC(C)(C)C1=CC=C(C(C)(C)C)C(=O)C1=O`: the inhibition was -11.4% (inactive). Consider `CCOC(=O)C1=NN(N=O)C2(CC(=O)N(c3cc(C)cc(C)c3)C2=O)C1` (stereo unspecified), for which the inhibition was 8.8% (inactive). Consider `N/C(=N\O)c1ccccc1N1CCCCC1`, for which the inhibition is -5% (inactive). Consider `COc1ccc(-c2cc(C(=O)N3CCN(c4ccccc4O)CC3)c3ccccc3n2)cc1OC`, for which the inhibition was 13.3% (inactive). For the molecule `CC(=O)Oc1ccc2c(c1)Oc1cc(OC(C)=O)ccc1C21OC(=O)c2ccccc21`, the inhibition was 9.9% (inactive). As for `COc1ccccc1NS(=O)(=O)c1cc(NC(=O)CC(C)(C)C)ccc1N1CCOCC1`, the inhibition is 6.1% (inactive).

As to `COc1ccc(C2c3ccc(O)cc3Oc3ncn4nc(-c5ccccn5)nc4c32)cc1OC` (stereo unspecified), the inhibition is 14.6% (inactive).

In the case of `O=c1[nH]c2ccccc2nc1-c1c[nH]c2ccccc12`, the inhibition was 12.2% (inactive). Take `COc1cc(S(=O)(=O)NC2CCCC2)c(OC)cc1Cl`: the inhibition was -2.6% (inactive). For the molecule `COc1ccc(C(OC(=O)c2ccco2)C(=O)NCc2ccco2)cc1` (stereo unspecified), the inhibition is 14.6% (inactive).

For `CCOC(=O)C(C)(C)N(Cc1cccc(C)c1)S(=O)(=O)c1ccc(Cl)c([N+](=O)[O-])c1`, the inhibition is 73.8% (active).

In the case of `CCN1CCN(CCNC(=O)c2ccc(/C=C3/Sc4ccccc4N(Cc4cccc(Cl)c4)C3=O)cc2)CC1`, the inhibition was 7.6% (inactive). On to `Cn1cc([C@@H]2C[C@H]3CN(C4CCCC4)C(=O)[C@]34CCCN24)c(-c2ccccc2)n1`, for which the inhibition is -0.1% (inactive). As for `COC(=O)C1=C(C)OC(N)=C(C#N)C1c1ccccc1F` (stereo unspecified), the inhibition is 9% (inactive). In the case of `COc1ccc(C(CNC(=O)C(C)(C)Oc2ccc(Cl)cc2)N2CCCCC2)cc1` (stereo unspecified), the inhibition is 3.2% (inactive). Turning to `CCCCCCOc1ccc(OCC(O)CN2C(=O)NC(C)(C)C2=O)cc1` (stereo unspecified), the inhibition was -5.4% (inactive).

In the case of `O=C1C=CC(=O)N1Cc1ccccc1`, the inhibition was -45% (inactive). On to `COc1cccc(-n2c(=O)c3sccc3n(CC(=O)NC3CCCCC3)c2=O)c1`, for which the inhibition is -10.7% (inactive). Turning to `Cc1cc(OCC(=O)Nc2ccc(CN3CCOCC3)cc2)c2c(C)c(C)c(=O)oc2c1`, the inhibition was 18.4% (inactive). On to `CN=C1CC(C)(C)CC(=O)/C1=C(/O)CCC(=O)NC`, for which the inhibition was 11.2% (inactive).

`Cc1ccc(OCCOc2cccc(Br)c2)c([N+](=O)[O-])n1`: the inhibition was 9.4% (inactive). With `CCOc1ccc(C(=O)NC(=S)N(Cc2ccccc2)Cc2ccccc2)cc1`, the inhibition was 8.8% (inactive). For the molecule `CCOC(=O)c1ccccc1NC(=S)N1CCCCC1`, the inhibition is 4.2% (inactive). Take `O=C(NC(NC(=S)Nc1ccccc1C(=O)O)C(Cl)(Cl)Cl)c1ccco1` (stereo unspecified): the inhibition is 15.9% (inactive). For `O=C(N/N=C/c1cccc([N+](=O)[O-])c1)c1cc(-c2ccc3c4c(cccc24)CC3)n[nH]1`, the inhibition is -4.6% (inactive). Consider `N=c1c2c(-c3ccccc3)c(-c3ccccc3)n(Cc3ccco3)c2ncn1CCO`, for which the inhibition is 58.3% (inactive).

`CCc1ccc(CN2CCC(n3nccc3NC(=O)c3ccccc3)CC2)o1`: the inhibition is -3.9% (inactive). Consider `CCN1C(=O)C(O)(CC(=O)c2ccccn2)c2ccccc21` (stereo unspecified), for which the inhibition is 12% (inactive).

Consider `COc1ccc(CCN2C(=O)c3[nH]nc(-c4ccccc4O)c3C2c2cccc(Cl)c2)cc1` (stereo unspecified), for which the inhibition is 4.8% (inactive). `Cc1cccc(NC(=O)C2C3C=CC4(O3)C2C(=O)N(CCCN2CCCC2)C4C(=O)NC2CCCC(C)C2C)c1` (stereo unspecified): the inhibition is -6.5% (inactive). As for `CC(=O)N1CCc2cc(Br)cc(S(=O)(=O)NCCN3CCCCC3C)c21` (stereo unspecified), the inhibition is 10.5% (inactive). In the case of `CCCN1CNC(=S)N(c2ccccc2OC)C1`, the inhibition was 10% (inactive).

Take `CCOC(=O)C1CCCN(C(=O)C2CCC(CNS(=O)(=O)c3ccc(NC(C)=O)cc3)CC2)C1` (stereo unspecified): the inhibition is -10.7% (inactive). Take `O=[N+]([O-])c1ncn(C23CC4CC(CC(C4)C2)C3)n1`: the inhibition is -8.9% (inactive). `COc1ccc2c(c1)NC(c1cc(Cl)cc(Cl)c1O)c1cccn1-2` (stereo unspecified): the inhibition was 3.9% (inactive). Turning to `C=CCNC(=O)C1CCC(=O)N1S(=O)(=O)c1ccc(C)cc1` (stereo unspecified), the inhibition was 9.3% (inactive). Take `CC(C)(C)n1nnnc1C(c1cccnc1)N(Cc1ccccc1)Cc1cccs1` (stereo unspecified): the inhibition is 59.7% (inactive). As for `CC1CN(S(=O)(=O)c2ccccc2)CN1C(=O)N1CCOCC1` (stereo unspecified), the inhibition was 15.3% (inactive). Turning to `CC[n+]1c(/C=C/c2ccc(N(C)C)cc2)ccc2ccccc21`, the inhibition was -0.1% (inactive). Consider `Cc1cc(SCc2ccc(Br)cc2)nc(=O)[nH]1`, for which the inhibition is -5.2% (inactive).

On to `CCN1CCCC1CN(Cc1cc2cc(OC)ccc2[nH]c1=O)C(=O)NCc1ccccc1` (stereo unspecified), for which the inhibition is 11.3% (inactive). The same measure for `O=C(O)C1C(C(=O)O)C1(c1ccccc1)c1ccccc1` (stereo unspecified): -6.8% (inactive); for `CCNc1cc(Nc2c(C)n(C)n(-c3ccccc3)c2=O)c([N+](=O)[O-])c2nonc12`: 3.6% (inactive); for `Cc1ccc(/C=c2\s/c(=C(/C#N)C(=O)N3CCCC3)n(Cc3ccco3)c2=O)s1`: 5.1% (inactive). Regarding `O=C(N/N=C/c1ccc(Cl)c([N+](=O)[O-])c1)c1cc(-c2ccc3c4c(cccc24)CC3)n[nH]1`, the inhibition was 76.6% (active).

By inhibition is commonly meant the change of the read-out against control, counted positive when it falls.
